# Measurements: article PMC13494018
# Values without a mark were called inactive. How the calls were made is not given here.
# B1: d8r1_design_ppi_897_dldesign_0_cycle1_af2pred (protein)
# chain: NPEAKDAALVKIGEGASYVAAASGDTAVARTVFTTSYTGVQEGNLEAAAAAAVATVAAAVDAATAARVAALAAAAVAAYKA
# B2: d8r1_design_ppi_1481_dldesign_0_cycle1_af2pred (protein)
# chain: SSDEDYAALVEGMALASQTYAQARALIAATGAAGGAQARALAQAAAAQLRAAGAKYPSRAAQYDALADGLVRTVTAAAA
# B3: d8r1_design_ppi_1429_dldesign_0_cycle1_af2pred (protein)
# chain: SSLKREEILRKTAEAMAEATLAKVRELAKEDPERARRALENMRALLALLGPVAAKIGEEAYARGLAIIAEIA
# B4: d8r1_design_ppi_400_dldesign_0_cycle0_af2pred (protein)
# chain: SAELAAIKAAAENARAGAILLAKESKAETALKFNEAAKERLLKLAAATADAKAAKAVVEEEAKKAEEEIKKIGEE
# B5: d8r1_design_ppi_640_dldesign_0_cycle1_af2pred (protein)
# chain: SEEEEKKYEELAKAGAAASKAGAVAAKHPDNPEIKKLADEAGKALSEAFTSDVETAKKLAEKVEALAKAAEALAA
# B6: d8r1_design_ppi_87_dldesign_0_cycle1_af2pred (protein)
# chain: SEEEFERRIAIAAEQLAAMDAALAAIKASGDAAEKQALLAQLRAAGEEMAKALGPAGAAIAEALLAQAEAALAA
# B7: d8r1_design_ppi_1136_dldesign_0_cycle0_af2pred (protein)
# chain: SAAAAARARTAAANAAALAKKMLEAGVSPENARALVEAAAARLTPEAGAALRAEGEALVAEYAARREAEAA
# B8: d8r1_design_ppi_47_dldesign_0_cycle1_af2pred (protein)
# chain: GQAALDAAAKRLDELTKEAEKASPNTGKAVEAIRDGSIRVATALFAAGDAARGRAALENGVAASEKLVEATKS
# B9: d8r1_design_ppi_118_dldesign_0_cycle0_af2pred (protein)
# chain: GLVSLLRAAKNTLESAIEAEDAEKAAKYLAGAAQLLEGAAKLDPRVEPAAKLAKEAAAAAKADIEKGKAKAKEALKAVEELLKEAEEE
# B10: d8r1_design_ppi_700_dldesign_0_cycle0_af2pred (protein)
# chain: SENKAKMEEHLAKAKEALLKGDPAAAPLAEAMAKAAKEEGPAALMAAAAAAYAAVVAADPSAAPLASQALAHAAKAAIYLGDS
# B11: d8r1_design_ppi_1339_dldesign_0_cycle0_af2pred (protein)
# chain: DEAWLAEIKALVSAAVAAAREGDVAALAAAQAAAAALAAAAPASVKPAAANATAGIATLLELTKERLEEKA
# B12: d8r1_design_ppi_266_dldesign_0_cycle0_af2pred (protein)
# chain: SKVEEAKERFEKVVEEAEKKVKEALAKAKTAEEALKASIEAIKEAASEIAKIYSEVGEEVADLAVEALARLSALTAEAKAAAAKKAAA
# B13: d8r1_design_ppi_412_dldesign_0_cycle1_af2pred (protein)
# chain: AKAAQLRATSDLYALAYIAEKKVGKALADKLRAAAASGDPAAMLAAAEEAAKAIGEIGKRLYERLVAALA
# B14: d8r1_design_ppi_637_dldesign_0_cycle1_af2pred (protein)
# chain: MTAEAAKAEVRARLEAAGERAAEAAKERGADYEAVLAAARSMAERAAADPDPEAALARGAEALAFLEALEKYYRE
# B15: d8r1_design_ppi_1102_dldesign_0_cycle1_af2pred (protein)
# chain: DAVREAGVAAAQAIKVALDEGDKELANAVSEAARAAVADPALAPLVKEGAELIIDPEKREQGRELVEKAVAAYKAAQ
# B16: d8r1_design_ppi_1493_dldesign_0_cycle1_af2pred (protein)
# chain: AAESEALRQQAIDLAQKAAEIAADDENAEEVKARIDAAIAHLQAGDYAAAAADLLAAAKLASPEARGYILKALLKAMEAA
# B17: d8r1_design_ppi_1381_dldesign_0_cycle1_af2pred (protein)
# chain: AAARQELVDRALAALDAARAASPEEAVAIAPKAYGLAVMVGEDPRVQAALEAAAAANPAAAPILNEALALARATAAAQAAARAAA
# B18: d8r1_design_ppi_345_dldesign_0_cycle1_af2pred (protein)
# chain: ATAEATATKIKTGIEKMLKLSKELGKGALINAAAAAKASAKVMDKLLADPSITPAARAALTAARDEAEKAAKEAEAEAKKL
# B19: d8r1_design_ppi_1038_dldesign_0_cycle1_af2pred (protein)
# chain: SDKRLAKNTAEAILRRTKELAKKAAAATAEEAKALAAIAEKGAKSAEAVAKKSGDEETKKLAKEAKEAAKKAKE
# B20: d8r1_design_ppi_482_dldesign_0_cycle1_af2pred (protein)
# chain: SESEEWIKEITDAANQAVALAKAGKTAEAYALLDATAAKAAAKSPSRGALAKGVADAMRVYIDKYAAKKA
# B21: d8r1_design_ppi_994_dldesign_0_cycle1_af2pred (protein)
# chain: GKVEELEKKFREELQAAADLIAELRKADPELGKLAAKALAYALANPELGRKLAEEVAAKSPLGAKAAAEILALIETREELLKAEKEA
# B22: d8r1_design_ppi_882_dldesign_0_cycle0_af2pred (protein)
# chain: MTPEEAAAAARAIGAAAAAAIAASTDLATAGALADAAFRALVALAAAFPEVAPVASAEMAAVAKAFIAKGDAL
# B23: d8r1_design_ppi_508_dldesign_0_cycle1_af2pred (protein)
# chain: AGKEALAKAIAEVKELVTAAMLANQKSREEGIKTAKEQAEKAKKLAEEAKASPLAAEIVKVLQSGRDFLEKLAEMLKES
# B24: d8r1_design_ppi_592_dldesign_0_cycle1_af2pred (protein)
# chain: GDAEDAVRAAENALKSAENYLAKADTLEQAQKAINAAKGAREFIKYAAKLGADPATVAALEKKANAVEEAAKAKAKALA
# B25: d8r1_design_ppi_700_dldesign_0_cycle1_af2pred (protein)
# chain: EETKKKRDEYVKKAGEALLKADPTLTAQAAAIKDAAYNAGPAALMAAMAAAYKAAVAANPANAPYAAEAVNYAAKAAIYAKEA
# B26: d8r1_design_ppi_1265_dldesign_0_cycle0_af2pred (protein)
# chain: SETEEGAKALIRAAANAAKYLAKKYGELAKKLAELVKKALEAGPEEAVKYLEEAAALAKEAGQKTGGTKAFAALQATLKKAAELKKK
# B27: d8r1_design_ppi_674_dldesign_0_cycle1_af2pred (protein)
# chain: SEEKINQAWIDTSKASELILAGEELSVTDPEKGAALIEKGRALAEEAAKAVPSKAEAILSTAEKTLEVAKARAAEVAA
# B28: d8r1_design_ppi_996_dldesign_0_cycle1_af2pred (protein)
# chain: SASDIKAAQKAAAAVLRVAAERFPEVAAVAEPAAETAYNGDAETAIKAILEAAEAIRAAAARLPGGAELRAYADALENIAALLKRLAA
# B29: d8r1_design_ppi_419_dldesign_0_cycle1_af2pred (protein)
# chain: SALEEKAKEAIEKMEKAAEELKKAAAELKKLDPEAGAAAEAALEAHLAILELAKKFSTKVTLNVAEAMTRGLERALKEAKARIAALK
# B30: d8r1_design_ppi_482_dldesign_0_cycle0_af2pred (protein)
# chain: STTDEMIEKIAKAAQEAMKLAKEGKYEEAYALLKKMAEEAAKVSESLGALAKGVAEAMKNWIDKYKAEKA
# B31: d8r1_design_ppi_416_dldesign_0_cycle0_af2pred (protein)
# chain: SEEAARILAETLGTISAQTAAAKAAAAAGDVEAARAAAAAARAAAEEGAKRLEELGNKSGAEALRSIGAATAAHIKALAAKAAA
# B32: d8r1_design_ppi_1124_dldesign_0_cycle1_af2pred (protein)
# chain: STATAAANAAAFSSKGAAVVGDKFAPSVESVLERVVELDPAAGLAAAEAVAAAAAAHPAVRAVAEAVAARARAAL
# B33: d8r1_design_ppi_1136_dldesign_0_cycle1_af2pred (protein)
# chain: AAEKEARDLAAADNAIALVKKMLEAGVSPENALATAEAAAALLSPAARARLLAAARAIVAAHEAAKAAAAA
# B34: d8r1_design_ppi_882_dldesign_0_cycle1_af2pred (protein)
# chain: MTPEEAAAEARRIGDGAAAAIAASTDVATAKAIYDRAVTELTALAAAFPEVAHVASAELVKVAKAYIAKGDAL
# B35: d8r1_design_ppi_753_dldesign_0_cycle0_af2pred (protein)
# chain: SAEAQAALAGARAAVAGAELLVEVAEETGSQGALRAAKRAAEAAEEAARKAAELGAEEEARELEERAREVRERAEKLE
# B36: d8r1_design_ppi_43_dldesign_0_cycle1_af2pred (protein)
# chain: EEALKKASEALSEAARLAIKNPAYLPAFAATGAAYGKVLEAYKKSPEEAKKAAKELLALYEKEVAAAKAAL
# B37: d8r1_design_ppi_540_dldesign_0_cycle1_af2pred (protein)
# chain: DKKTETILAGMEAASNAAALLKKDPAAGGAYLLAKAKEVGAAVGNAADIVPAAAAAAADPATAAARLREFVSIVVSSVTS
# B38: d8r1_design_ppi_323_dldesign_0_cycle1_af2pred (protein)
# chain: SALEEAKRAIAEARELAAEAKARGPAAAPAAAIAANAIAGAELLVELGSYEAATAVARAGIRVARAYLAAV
# B39: d8r1_design_ppi_753_dldesign_0_cycle1_af2pred (protein)
# chain: NAAAKAALAAAKAAVEGASLLVEVAEKEGSKGMLEAAKRVAEEAIAAAEKAAKLGATEEAAKLKAQAKEVKKRAEKLE
# Target: PDL1, Q9NZQ7
# Sequence (Q9NZQ7 whole entry): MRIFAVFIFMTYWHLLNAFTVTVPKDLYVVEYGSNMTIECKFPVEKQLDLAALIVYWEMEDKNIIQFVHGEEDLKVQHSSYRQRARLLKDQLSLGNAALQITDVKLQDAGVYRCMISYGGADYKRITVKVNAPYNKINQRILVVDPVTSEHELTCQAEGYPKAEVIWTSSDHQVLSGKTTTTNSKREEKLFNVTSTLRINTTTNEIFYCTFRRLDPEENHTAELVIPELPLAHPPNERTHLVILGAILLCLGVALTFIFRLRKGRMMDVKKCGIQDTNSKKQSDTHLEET
row,Binder,binding in a display sort
1,B1,not found
2,B2,binds (active)
3,B3,not found
4,B4,not found
5,B5,not found
6,B6,not found
7,B7,binds (active)
8,B8,not found
9,B9,not found
10,B10,not found
11,B11,not found
12,B12,not found
13,B13,not found
14,B14,not found
15,B15,not found
16,B16,binds (active)
17,B17,not found
18,B18,not found
19,B19,not found
20,B20,binds (active)

row,Binder,binding in a display sort
1,B21,not found
2,B22,not found
3,B23,not found
4,B24,not found
5,B25,not found
6,B26,not found
7,B27,not found
8,B28,not found
9,B29,not found
10,B30,not found
11,B31,binds (active)
12,B32,not found
13,B33,not found
14,B34,not found
15,B35,not found
16,B36,not found
17,B37,not found
18,B38,not found
19,B39,not found
